# Measured values published in PubChem BioAssay AID504832 (National Center for Advancing Translational Sciences (NCATS), 2011).
# The campaign covered roughly 310,000 compounds. About 18,000 (5.8%) were called active. Roughly 22% stayed inconclusive and do not appear here. Calls come from the whole dose curve; as a rule, active = well fitted inhibition curve with a large enough effect; inconclusive = small, poorly fitted or top-dose-only effect, or another doubt; inactive = no such curve, though single readings can be large or run the other way. What follows is part of a selection rich in actives, with near analogues and random picks from the rest. Entries that show only a call come without a potency.
# Experiment: Primary qHTS for delayed death inhibitors of the malarial parasite plastid, 48 hour incubation
# Conditions: P. falciparum luciferase growth in erythrocytes; series mostly up to 28.7 µM
# How it was run: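 Firefly luciferase activity from engineered P. falciparum reports growth; inhibitors lower the luminescent signal. Cultures contained 2% hematocrit erythrocytes at 0.1% final parasitemia.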
# Potency is the fitted concentration of half-maximal effect.
row,SMILES,Potency
1,N#Cc1c2c(c(N3CCN(CCO)CC3)n3c1nc1ccccc13)CCCC2,0.828 µM (active)
2,O=C(NCc1cccc(C(F)(F)F)c1)c1cccc(S(=O)(=O)N2CCN(Cc3ccccc3)CC2)c1,inactive
3,CC(=O)c1ccc(S(=O)(=O)NCCC(=O)N2CCN(c3ccccn3)CC2)cc1,inactive
4,CCOC(=O)c1c(-c2ccccc2)oc2ccc(OC(=O)N(C)C)cc12,inactive
5,Cc1ccn2c(=O)c(NC(=O)c3cccc4ccccc34)c(C)nc2c1,inactive
6,C=C(C)COc1ccc(-c2nc(N)ncc2-c2ccccc2OC)c(O)c1,inactive
7,CCOC(=O)CSc1nc2c(c(=O)n(Cc3ccccc3Cl)c(=O)n2C)n1C,inactive
8,c1ccc(-c2cn3cccnc3n2)cc1,inactive
9,Cc1ccc(S(=O)(=O)N(Cc2ccc(Cl)cc2)c2ccccc2C(=O)NCc2cccnc2)cc1,13.1 µM (active)
10,Cc1c(CN2CCC(n3nccc3NC(=O)CCc3ccccc3)CC2)cnn1C,inactive
11,CCOc1cccc(=O)c2c(C)n(CC3CCCO3)c(C)c12 (configuration not stated),14.7 µM (active)
12,CN(C(=O)CC1C(=O)NCCN1Cc1ccc2ccccc2c1)C1CCOCC1 (configuration not stated),inactive
13,COc1cccc(C2=CC(=O)C[C@H](c3ccc(F)cc3)C2)c1OC,inactive
14,CCOc1ccc(-n2c(O)c(/C=N/c3ccnn3Cc3ccncc3)c3ccccc3c2=O)cc1,inactive
15,C/C(=N\OCC(=O)O)c1ccc(Cl)cc1,inactive
16,CC(=O)Nc1ccc(S(=O)(=O)N(C)c2nc3ccccc3nc2Cl)cc1,inactive
17,COc1ccc(CNC(=O)c2ccc3oc(C(C)C)nc3c2)cc1,inactive
18,CC(=O)Oc1ccccc1C1=NN(C(C)=O)C(c2ccccc2)C1 (configuration not stated),inactive
19,O=C(CCSc1ccccc1)N1CCN(c2ccccc2F)CC1,inactive
20,COc1ccccc1N1CCN(C(=O)c2cc(-c3ccc(Cl)c(Cl)c3)on2)CC1,inactive
21,COc1ccc(-c2cc(=O)oc3cc(OC(C)C(=O)NCC4CCC(C(=O)O)CC4)ccc23)cc1 (configuration not stated),inactive
22,CCN(CC(=O)NCc1cccs1)C(=O)c1ccc(OC)c(S(=O)(=O)N2CCOCC2)c1,inactive

row,SMILES,Potency
1,O=S(=O)(/C=C/c1ccccc1)N1CCNCC1,inactive
2,CC1=NN(Cc2ccccc2)C(=O)/C1=C/c1ccc(N(C)C)cc1,inactive
3,COc1ccc(OC)c(C(=O)c2ccc(Cl)cc2)c1,inactive
4,CCCCNC(=O)c1onc(CSc2cccc(OC)c2)c1C(=O)O,inactive
5,CCOC(=O)c1sc(NC(=O)CSc2nnc(-c3ccco3)o2)c(C(=O)OCC)c1C,inactive
6,COc1ccc(N2CCN(C(=O)CN3C(=O)COc4ccccc43)CC2)cc1,inactive
7,COc1ccc(/C=N/S(=O)(=O)c2ccccc2)cc1OC,inactive
8,CCc1cc(=O)oc2c(C)c(OCC(=O)NCCN3CCOCC3)ccc12,inactive
9,O=[N+]([O-])c1ccc(N2CCN(CC(O)COc3ccccc3)CC2)cc1 (configuration not stated),inactive
10,O=c1ccc2cc(S(=O)(=O)NCCCc3ccccc3)ccc2[nH]1,inactive
11,Cc1ccc(C)c(N(CC(=O)NCc2ccco2)C(=O)CCC(=O)Nc2ccccn2)c1,14.7 µM (active)
12,COc1ccc(S(=O)(=O)N2CCC(C(=O)N3CCc4ccccc4C3)CC2)cc1OC,inactive
13,COc1ccc(CCN(C)C(=O)C23CC4CC(CC(Cl)(C4)C2)C3)cc1OC,inactive
14,COc1cccc(C(=O)Nc2nnc(S(=O)(=O)N(C)c3ccccc3)s2)c1,inactive
15,COc1cc(C(=O)NNC(=O)c2ccc(S(=O)(=O)N3CCCCC3)cc2)cc(OC)c1OC,inactive
16,CC(C)CNC(=O)c1cc(-c2ccc(Br)cc2)on1,inactive
17,CS(=O)(=O)c1sc2nc(-c3ccccc3)cc(-c3ccccc3)c2c1N,4.65 µM (active)
18,CN(C)CCNc1ccc(-c2n[nH]c(=O)c3ccccc23)cc1[N+](=O)[O-],inactive
19,COc1ccc(CCNC(=O)CCC(=O)NC2CCCCC2)cc1OC,inactive
20,CN1CCc2nc(SC(C(=O)O)c3ccccc3)c(C#N)c(-c3cccs3)c2C1 (configuration not stated),inactive
21,COc1ccc2c(c1)c(C(=O)N/N=C/c1cccs1)c(C)n2C,inactive
22,C[N+](C)(C)CCNC(=O)c1cc[n+](Cc2ccccc2)c(/C=N/O)c1,inactive

row,SMILES,Potency
1,O=C(c1ccccc1F)N(Cc1ccccc1)Cc1ccccc1,inactive
2,CS(=O)(=O)Nc1ccc(C2=NN(S(C)(=O)=O)C(c3cccs3)C2)cc1 (configuration not stated),inactive
3,CCn1c(SCC(=O)NCc2ccco2)nnc1-c1ccc(N)cc1,inactive
4,CCCCSCCCNC(=O)C1CCC(CNS(=O)(=O)c2ccc(NC(C)=O)cc2)CC1 (configuration not stated),inactive
5,CC(C)C(=O)N1CCN(c2nc(-c3ccccc3)c3c(c2C#N)CC(C)(C)OC3)CC1,13.1 µM (active)
6,CCN(CC)c1ccc2oc(=O)c(C)nc2c1,1.47 µM (active)
7,CCOC(=O)c1c(NC(=O)Cn2nc(C(F)(F)F)cc2C)sc2c1CCC2,14.7 µM (active)
8,CCn1c(=O)c(=O)[nH]c2c(=O)oc3ccc(S(=O)(=O)Nc4ccc(OC)cc4)cc3c21,inactive
9,Nc1ccccc1SCc1cc([N+](=O)[O-])cc2c1OCOC2,inactive
10,CCC(=O)Nc1ccc(C(=O)NNC(=O)c2ccc(Cl)cc2)cc1,inactive
11,CN(CC(=O)Nc1ccc(Cl)c(C(F)(F)F)c1)C(=O)CCC(=O)c1ccccc1,inactive
12,O=C(NC1CC1)C(Cc1ccccc1)NS(=O)(=O)c1ccccc1F (configuration not stated),inactive
13,Cc1cccc(N(C(=O)Cc2cccs2)C(C(=O)NCc2ccco2)c2ccncc2)c1 (configuration not stated),inactive
14,CC(C)(C)NC(=O)C(c1ccncc1)N(C(=O)CNC(=O)c1ccco1)c1ccc2c(c1)OCO2 (configuration not stated),inactive
15,CN(CC(=O)Nc1cccc(F)c1)CC(=O)Nc1cccc([N+](=O)[O-])c1,inactive
16,Cn1c(-c2ccco2)nc2cc3ccccc3cc21,inactive
17,Cc1ccc(NS(=O)(=O)c2ccc(C(=O)NCCCN3CCOCC3)cc2)cc1,inactive
18,CC(C)n1c(SCC(=O)Nc2ccccc2N2CCCCC2)nc2c1c(=O)n(C)c(=O)n2C,inactive
19,CC(=O)c1cccc(NC(=O)CN2C(=O)c3cccnc3Oc3ccc(Cl)cc32)c1,13.1 µM (active)
20,Cc1ccc(O)c(NC(=S)NC(=O)COc2ccc(Br)cc2)c1,inactive
21,COc1ccc(F)cc1C(=O)COC(=O)c1n[nH]c(=O)c2ccccc12,inactive
22,COc1ccccc1C(=O)NCc1nnc(SC(C)C(=O)Nc2nccs2)n1C (configuration not stated),inactive

row,SMILES,Potency
1,O=C(Nc1cccc(C(=O)N2CCCC2)c1)c1ccccc1,inactive
2,CCc1noc(C)c1C(=O)Nc1nc(-c2ccccc2)cs1,inactive
3,COc1ccc(CN(C)C(=O)c2cc(-c3ccc(C)cc3C)nc3ccccc23)c(OC)c1OC,9.28 µM (active)
4,COc1ccc2cc(C(=O)O)n(CC(=O)c3ccccc3)c2c1,inactive
5,Cc1n[nH]c(=O)c2c(NC(=O)CSc3ccccc3F)oc(C)c12,inactive
6,Cc1cc(C)cc(C(=O)NC(CC(N)=O)c2ccc(N3CCC(N4CCCCC4)CC3)c([N+](=O)[O-])c2)c1 (configuration not stated),inactive
7,COc1cc(CC(=O)N2CCC(n3nccc3NC(=O)C3CC3)CC2)cc(OC)c1OC,inactive
8,CC1(C)O[C@@H]2[C@H](O1)[C@@H](COS(=O)(=O)O)O[C@H]2n1cnc2c(=O)[nH]cnc21,inactive
9,CCCCn1nc(C(=O)Nc2cccc(C(=O)NC3CC3)c2)c2ccccc2c1=O,11.7 µM (active)
10,CC1CCCCN1C(=O)CCS(=O)(=O)Cc1ccccc1 (configuration not stated),inactive
11,O=C(CSc1nnc(Nc2ccccc2F)s1)NC1CCCC1,inactive
12,CN(C)c1nc(=Nc2cccc(Cl)c2)ss1,1.04 µM (active)
13,CC(=O)Nc1ccc(S(=O)(=O)N2CCN(CCCOc3cc(C)ccc3C)CC2)cc1,7.38 µM (active)
14,CCn1c(SCC(=O)Nc2ccc3c(c2)OCCO3)nc2c(c1=O)SC(C)C2 (configuration not stated),inactive
15,Oc1ccccc1N1CCN(c2ncnc3sc(-c4ccccc4)cc23)CC1,13.1 µM (active)
16,CCOC(=O)Cc1csc(NC(=O)CSc2ccc(Br)cc2)n1,10.4 µM (active)
17,Cc1csc2nc(COC(=O)c3cccc(N(C)C)c3)cc(=O)n12,inactive
18,Cc1ccc(OC(=O)c2cncc(Br)c2)c(C)c1,inactive
19,COc1cc(C(=O)Nc2oc(-c3ccccc3)c(-c3ccccc3)c2C#N)cc(OC)c1OC,inactive
20,c1ccc(-n2nnnc2-c2cccnc2)cc1,inactive
21,CCCc1cc(=O)oc2c(C)c(OCC(=O)N3CCC(C(=O)O)CC3)ccc12,inactive
22,COc1ccc(C(=O)NCc2ccc(C)cc2)cc1S(=O)(=O)N1CCCC1,inactive

row,SMILES,Potency
1,O=C(NCc1ccccn1)C1CCN(S(=O)(=O)c2ccc(Br)cc2)CC1,inactive
2,O=C(CN1CCOCC1)Nc1ccccc1,inactive
3,Cc1ccc(S(=O)(=O)n2cccc2CO)cc1,inactive
4,CC#CC[N+](C)(C)CCCCCC,10.4 µM (active)
5,COCC(=O)Nc1c(C(=O)N2CCCC2)oc2ccccc12,inactive
6,CC(C)OC(=O)CN1C(=O)C(=O)c2ccccc21,2.62 µM (active)
7,C=CCn1c(-c2ccccc2OCC)n[nH]c1=S,inactive
8,CN1C(=O)c2ccc(C(=O)Nc3ccc(Br)cn3)cc2C1=O,inactive
9,Cc1[nH]c2ccccc2c1C(=O)C(C)Sc1nnc(C2CC2)o1 (configuration not stated),3.7 µM (active)
10,COCCNc1nnc(SCC(=O)NNC(=O)c2ccco2)s1,inactive
11,CCN(C(=O)CN1C(=O)/C(=C/c2ccc(F)cc2)SC1=S)C1CCS(=O)(=O)C1 (configuration not stated),inactive
12,COc1ccccc1CNS(=O)(=O)c1c(C)[nH]c(C)c1C(=O)N1CCCCC1,inactive
13,O=C(C[n+]1cc(-c2ccc(Cl)c(Cl)c2)n2c1CCC2)c1cccs1,2.08 µM (active)
14,O=C(Cn1cc(-c2nnnn2-c2ccc(Cl)cc2)c(=O)c2ccccc21)c1ccccc1,1.65 µM (active)
15,C=CCOc1cccc(C2NC(=O)c3ccccc3O2)c1 (configuration not stated),inactive
16,CN(C)c1ccc(N/C=C/C(=O)C(F)(F)F)cc1,9.28 µM (active)
17,COc1cccc(NC(=O)N2CCC(NC(=O)C(Cc3cccc(C)c3)NC(C)=O)CC2)c1 (configuration not stated),inactive
18,COc1cc(Cl)ccc1OCc1cc(C(=O)N(C)CCc2c(C)n[nH]c2C)no1,inactive
19,CC(=O)Nc1cccc(-c2csc(Nc3cccc(C)n3)n2)c1,inactive
